The structures appear in SMILES notation. Results filed as inconclusive are left out. The source made the active and inactive calls. Unless noted, calls follow the shape of the dose curve; as a rule, active = well fitted curve in the direction sought with a large enough effect; inconclusive = small, poorly fitted or top-dose-only effect, or another doubt; inactive = no such curve, though single readings can be large; an effect the other way counts as inactive or inconclusive.

A short description of assay [1]: qHTS for Inhibitors of Cell Surface uPA Generation: Validation Assay (AID 493164).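 Also: RAW 264.7 macrophage cells exposed to compound for 18 h.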 Summed up: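 ATP-Lite luminescence read-out: ATP remains high when uPA activity-dependent LF translocation into the cytoplasm is blocked. RAW 264.7 cells, 18 h compound exposure at 37 C; 7-point titration, 2.45 nM to 38.3 uM final.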
Assay [2] addresses Galactokinase (Homo sapiens) (UniProt P51570). The assay can be described thus: qHTS Validation Assay for Inhibitors of Human Galactokinase (GALK) (AID 493189). Also: potency is read from the fitted curve at half-maximal effect. Put shortly:
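5 nM GALK / 100 uM galactose / 35 uM ATP, 20 mM HEPES pH8.0, 5 mM MgCl2, 60 mM NaCl, 1 mM DTT, 0.01% BSA (final). RT 1 h; Kinase-Glo Plus luminescence.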
(In general: Quantitative high-throughput screening tests each substance at several concentrations.)

A short description of assay [3]: Validation screen for small molecules that induce DNA re-replication in SW480 colon adenocarcinoma cells (AID 504364). Put shortly: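 Image-based qHTS: compounds were incubated with SW480 cells for 48 hr, nuclei stained with Hoechst, and per-nucleus fluorescence intensity scanned to flag cells with excess DNA content.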
Assay [4] deals with Phosphoglycerate kinase, glycosomal (Trypanosoma brucei brucei) (UniProt P07378). As to the kind of experiment: qHTS Validation Assay to Find Inhibitors of Phosphoglycerate Kinase (AID 504547). Put shortly: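 In TEA buffer (100mM, pH 7.6) containing 5mM MgCl2 and 0.01% Tween-20, the GAPDH-coupled PGK reaction proceeded for 60 minutes at room temperature before a single luminescence reading using Kinase-Glo Plus.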

The target in assay [5] is phosphoglycerate mutase (Leishmania major) (UniProt Q4Q090). The assay can be described thus: qHTS Validation Assay to Find Inhibitors of Phosphoglycerate Mutase (AID 504548). Also: series mostly up to about 58 µM. The conditions noted are these: Potency: inhibition qHTS. Put shortly:
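Lm PGAM at 1.25 nM final with substrate in 100 mM TEA pH 7.6, 5 mM MgCl2, 0.01% Tween-20; 45 min at room temperature. Kinase-GloPlus added, 10 min, end-point luminescence read.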

For assay [6], the target named is Ubiquitin carboxyl-terminal hydrolase 1 (Homo sapiens) (UniProt O94782). The assay can be described thus: Inhibitors of USP1/UAF1: Pilot qHTS (AID 504865). Also: nearly all actives have a fitted effect of over 35% in size. Also: potency is read from the fitted curve at half-maximal effect. Put shortly: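 In 50mM HEPES pH 7.8 containing 0.5mM EDTA, 1mM TCEP, 0.1 mg/ml BSA and 0.01% Tween-20, 1nM USP1/UAF1 is exposed to compound for 15 min, then Ub-Rho (150nM final) is added and fluorescence is read over time.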

Assay [7] is described as follows: qHTS for Inhibitors of ATXN expression: Validation of Cytotoxic Assay (AID 588349). Also: potency is read from the fitted curve at half-maximal effect. Summed up:
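Titrated compounds are added to cultured HEK293 cells, which are then held at 37 degrees C for 72 hr; loss of intracellular ATP, measured with CellTiter Glo, indicates toxicity.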

The nature of assay [8]: qHTS for Inhibitors of ATXN expression: Validation (AID 588378). Also: nearly all actives have a fitted effect of over 75% in size. Also: potency is read from the fitted curve at half-maximal effect. Put shortly:
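Compounds were pinned onto attached HEK293 cells carrying an ATXN2-firefly luciferase construct and incubated 24 hrs at 37 degrees C. Each well then received a fluorescent viability reagent followed by luciferase substrate for end-point luminescence.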

The target of assay [9] is Peptidyl-prolyl cis-trans isomerase NIMA-interacting 1 (Homo sapiens) (UniProt Q13526). As to the kind of experiment: qHTS Validation Assay to Find Inhibitors of Pin1 (AID 504536; active = well fitted inhibition curve with a large enough effect in the polarisation, with a control signal flat, not every such curve was filed as active; the % refers to the polarisation; also: potency is read from the fitted curve at half-maximal effect). Summed up: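 Fluorescence polarization competition: compounds (titration) displace HiFluor-488-labeled Pin1-1b peptide from Pin1 (0.3 uM final) in pH 7.5 HEPES buffer with DTT, 10 min at room temperature; %Activity normalized to no-enzyme wells, curves fitted.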

The target in assay [10] is DNA dC->dU-editing enzyme APOBEC-3G (Homo sapiens) (UniProt Q9HC16). The assay can be described thus: qHTS for inhibitors of Vif-A3G interactions: Validation (AID 588379). Summed up:
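Yellow fluorescence (Ex 488, Em 500-530) of Vif-coexpressing HeLa A3G-eYFP cells, scanned by Acumen cytometer, reports blocked A3G degradation. Cells plated at 700/well overnight at 37 deg C before compound addition, then a further overnight compound incubation at 37 deg C.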

Chain of DNA dC->dU-editing enzyme APOBEC-3G (Homo sapiens) (Q9HC16 whole entry, looked up): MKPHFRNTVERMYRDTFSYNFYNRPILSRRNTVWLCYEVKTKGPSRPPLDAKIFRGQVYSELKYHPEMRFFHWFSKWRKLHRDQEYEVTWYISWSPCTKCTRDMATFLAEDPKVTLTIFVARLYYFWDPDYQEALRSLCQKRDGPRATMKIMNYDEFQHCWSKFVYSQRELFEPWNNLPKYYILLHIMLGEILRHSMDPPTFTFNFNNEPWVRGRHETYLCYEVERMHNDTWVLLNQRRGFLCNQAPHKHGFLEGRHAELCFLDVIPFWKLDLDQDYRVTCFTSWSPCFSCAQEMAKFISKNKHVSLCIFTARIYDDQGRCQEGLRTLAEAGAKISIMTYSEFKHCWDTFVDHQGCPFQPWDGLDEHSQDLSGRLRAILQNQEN
Chain of Phosphoglycerate kinase, glycosomal (Trypanosoma brucei brucei) (P07378 whole entry, looked up): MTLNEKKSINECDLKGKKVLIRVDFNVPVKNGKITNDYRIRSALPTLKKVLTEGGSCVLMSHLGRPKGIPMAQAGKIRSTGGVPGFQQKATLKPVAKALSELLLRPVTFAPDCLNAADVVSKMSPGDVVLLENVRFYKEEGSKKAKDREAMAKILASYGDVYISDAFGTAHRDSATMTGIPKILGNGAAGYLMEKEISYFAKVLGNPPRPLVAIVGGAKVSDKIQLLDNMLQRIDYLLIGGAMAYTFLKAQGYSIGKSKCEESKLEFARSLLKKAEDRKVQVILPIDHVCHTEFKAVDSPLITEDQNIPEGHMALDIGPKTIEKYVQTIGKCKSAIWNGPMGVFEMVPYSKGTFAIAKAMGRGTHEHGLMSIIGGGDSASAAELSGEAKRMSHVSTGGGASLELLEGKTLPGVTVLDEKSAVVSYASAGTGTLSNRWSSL
Chain of phosphoglycerate mutase (Leishmania major) (Q4Q090 1-553): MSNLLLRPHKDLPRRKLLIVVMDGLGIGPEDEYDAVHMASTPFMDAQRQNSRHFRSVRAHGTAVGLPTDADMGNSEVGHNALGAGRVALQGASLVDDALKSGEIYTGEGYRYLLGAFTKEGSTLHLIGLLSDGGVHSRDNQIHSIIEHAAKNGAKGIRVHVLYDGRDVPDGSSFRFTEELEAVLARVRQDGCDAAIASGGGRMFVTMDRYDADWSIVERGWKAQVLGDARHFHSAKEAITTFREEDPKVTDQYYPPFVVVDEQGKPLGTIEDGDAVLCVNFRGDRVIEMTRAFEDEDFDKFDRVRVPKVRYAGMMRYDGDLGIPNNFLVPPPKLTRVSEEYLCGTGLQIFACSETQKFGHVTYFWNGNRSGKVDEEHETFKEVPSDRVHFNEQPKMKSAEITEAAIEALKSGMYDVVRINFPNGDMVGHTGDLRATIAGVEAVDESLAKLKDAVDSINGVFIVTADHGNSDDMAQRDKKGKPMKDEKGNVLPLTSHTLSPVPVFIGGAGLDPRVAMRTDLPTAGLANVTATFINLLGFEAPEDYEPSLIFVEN
Chain of Ubiquitin carboxyl-terminal hydrolase 1 (Homo sapiens) (O94782 whole entry, looked up): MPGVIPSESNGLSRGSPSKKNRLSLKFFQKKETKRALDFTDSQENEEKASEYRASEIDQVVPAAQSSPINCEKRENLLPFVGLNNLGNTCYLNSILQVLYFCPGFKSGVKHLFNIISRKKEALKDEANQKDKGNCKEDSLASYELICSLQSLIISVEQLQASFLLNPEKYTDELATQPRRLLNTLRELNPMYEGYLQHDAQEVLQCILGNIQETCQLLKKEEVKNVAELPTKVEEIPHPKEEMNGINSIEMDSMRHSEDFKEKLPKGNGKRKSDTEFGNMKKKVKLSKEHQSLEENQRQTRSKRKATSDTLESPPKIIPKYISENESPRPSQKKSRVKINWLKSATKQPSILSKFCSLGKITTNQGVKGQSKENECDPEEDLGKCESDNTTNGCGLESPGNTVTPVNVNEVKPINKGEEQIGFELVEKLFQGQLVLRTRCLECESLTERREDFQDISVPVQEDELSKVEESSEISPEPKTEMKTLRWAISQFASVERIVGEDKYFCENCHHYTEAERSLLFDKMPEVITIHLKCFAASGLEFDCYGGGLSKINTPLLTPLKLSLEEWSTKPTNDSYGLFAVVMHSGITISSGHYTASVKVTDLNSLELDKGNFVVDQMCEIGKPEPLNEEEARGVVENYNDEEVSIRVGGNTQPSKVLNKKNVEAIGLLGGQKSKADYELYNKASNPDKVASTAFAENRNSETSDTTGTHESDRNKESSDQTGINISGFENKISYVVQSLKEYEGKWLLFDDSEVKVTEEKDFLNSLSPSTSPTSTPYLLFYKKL
Chain of Peptidyl-prolyl cis-trans isomerase NIMA-interacting 1 (Homo sapiens) (Q13526 whole entry, looked up): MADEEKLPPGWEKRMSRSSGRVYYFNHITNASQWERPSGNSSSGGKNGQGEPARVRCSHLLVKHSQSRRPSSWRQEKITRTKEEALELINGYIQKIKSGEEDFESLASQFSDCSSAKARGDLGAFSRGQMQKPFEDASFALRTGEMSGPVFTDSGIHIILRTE
Chain of Galactokinase (Homo sapiens) (P51570 whole entry, looked up): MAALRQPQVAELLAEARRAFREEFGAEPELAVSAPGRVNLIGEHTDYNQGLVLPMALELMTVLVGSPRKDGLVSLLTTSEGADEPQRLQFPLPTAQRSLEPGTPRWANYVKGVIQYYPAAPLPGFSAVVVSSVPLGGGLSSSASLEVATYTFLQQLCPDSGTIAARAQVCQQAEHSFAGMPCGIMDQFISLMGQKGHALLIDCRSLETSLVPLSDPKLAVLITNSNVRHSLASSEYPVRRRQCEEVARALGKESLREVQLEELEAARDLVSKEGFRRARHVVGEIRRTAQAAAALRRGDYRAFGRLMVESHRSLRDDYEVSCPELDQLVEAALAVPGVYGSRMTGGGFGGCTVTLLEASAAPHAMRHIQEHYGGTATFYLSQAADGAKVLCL

On to `CCCCCCCCCCC/C=C\C(C)(C)/C=C\CCCC(=O)O`, for which, in assay [1], the compound was classed as inactive. Moreover, the Potency result in assay [2], in assay [3], in assay [4], in [5], in assay [7] and in [8] was “inactive” throughout. In addition, the Potency in [6] is 28.2 µM (active).
Turning to `CCCCCCCCCC[Si](C)(C)CCC(=O)NC(Cc1ccc(C)cc1)c1ccccc1` (stereo not given), the compound was classed as inactive in assay [1]. For the same compound, the Potency result in [2], in assay [3], in [9], in assay [5], in [6] and in assay [7] was “inactive” in each case. The Potency result in [8] is “inactive”.
As for `[N-]=[N+]=Nc1ccc(C(=O)CSC[C@H](NC(=O)CC[C@H](N)C(=O)O)C(=O)NCC(=O)O)cc1`, the call in assay [1] was inactive. The Potency entry in assay [2], in assay [3], in assay [5], in [7] and in [8] was “inactive” each time. The Potency in [9] was 23.9 µM (active); in assay [6] it was 35.5 µM (active).
For `N[C@H](C(=O)O)c1cc(O)cc(O)c1`, the outcome in assay [1] was inactive. Moreover, the Potency result in [2], in [3], in [4], in [5], in assay [6] and in assay [7] was “inactive” throughout. The Potency entry in assay [8] and in assay [10] was “inactive” each time.
For `O=C(O)C1=CCNCC1`, the compound was classed as inactive in [1]. Further, the Potency entry in assay [2], in assay [3], in [9], in assay [5], in [6] and in assay [7] was “inactive” throughout. The Potency entry in assay [8] and in [10] was “inactive” in each case.
Take `C=CC[C@H](N)C(=O)O`: the call in assay [1] was inactive. Moreover, the Potency entry in assay [2], in assay [3], in [9], in [5], in assay [7] and in assay [8] was “inactive” throughout.
On to `Cn1cc(C(F)(F)F)nc1-c1ccc(OCC(O)CNCCOc2ccc(O)c(C(N)=O)c2)cc1` (stereo not given), for which the outcome in [1] was inactive. Moreover, the Potency entry in assay [2], in [3], in assay [9], in assay [5], in assay [6] and in [7] was “inactive” each time. For the same compound, the Potency result in assay [8] is “inactive”.
Consider `O=c1[nH]ccc2c(O)cccc12`, for which the result in assay [1] was inactive. The Potency entry in [2], in [3], in assay [4], in assay [5], in [6] and in [8] was “inactive” in each case.
Consider `CC1=C(C(=O)O)N2C(=O)[C@@H](NC(=O)C(N)C3=CCC=CC3)[C@H]2SC1` (stereo not given in full), for which the result in assay [1] was inactive. The Potency entry in [2], in assay [3], in assay [4], in [5], in assay [6] and in [7] was “inactive” in each case. Further, the Potency result in assay [8] was “inactive”.
Turning to `O=C(O)C1=CC(=C(c2ccc(O)c(C(=O)O)c2)c2ccc(O)c(C(=O)O)c2)C=CC1=O`, in assay [1], the outcome was inactive. The Potency in assay [2] was 14.1 µM (active); in [9], 0.675 µM (active); in [6], 8.91 µM (active). Besides, the Potency entry in assay [3], in [7] and in assay [8] was “inactive” throughout.
As to `COc1cc2c(CCNC(C)=O)c[nH]c2cc1O`, the compound was called inactive in assay [1]. Besides, the Potency result in [2], in assay [3], in assay [9], in [5], in assay [6] and in [7] was “inactive” in each case. The Potency entry in [8] is “inactive”.
As to `O=C(O)/C(=C/c1c(C(=O)O)[nH]c2cc(Cl)cc(Cl)c12)c1ccccc1`, in assay [1], the result was inactive. In addition, the Potency entry in [2], in [3], in [9], in [5], in [6] and in assay [7] was “inactive” throughout. Also, the Potency result in [8] was “inactive”.
As for `CC(N)(C(=O)O)c1ccc(C(=O)O)cc1` (stereo not given), in assay [1], the compound was classed as inactive. Moreover, the Potency result in assay [2], in [3], in assay [4], in assay [5], in [6] and in [7] was “inactive” in each case. Besides, the Potency result in [8] was “inactive”.
For the compound `CC(C)(CO)Cc1cc(C(C)(C)C)c(O)c(C(C)(C)C)c1`, in assay [1], the compound was classed as inactive. Besides, the Potency entry in assay [2], in [3], in [9], in assay [5] and in [10] was “inactive” each time.
`O=S(=O)(c1cccc2c(Cl)cccc12)N1CCCNCC1`: the outcome in assay [1] was inactive. For the same compound, the Potency entry in [2], in assay [3], in [9], in assay [5], in assay [6] and in assay [7] was “inactive” each time. Besides, in assay [10], the Potency result was “inactive”.
In the case of `N[C@H](C(=O)O)[C@H](O)C(=O)O`, the result in assay [1] was inactive. Moreover, the Potency result in assay [2], in assay [3], in assay [4], in [5], in [6] and in [7] was “inactive” in each case. In addition, the Potency entry in [8] and in assay [10] was “inactive” in each case.
Turning to `c1ccc(C2CN3CCSC3=N2)cc1` (stereo not given), in assay [1], the outcome was inactive. Also, the Potency entry in [2], in assay [3], in [9], in [5], in assay [6] and in assay [7] was “inactive” each time. In addition, in [8], the Potency result was “inactive”.
Turning to `CN1C2CCC1CC(OC(c1ccccc1)c1ccccc1)C2` (stereo not given), the compound was classed as inactive in assay [1]. The Potency entry in assay [2], in assay [3], in assay [4], in assay [5], in assay [6] and in assay [7] was “inactive” each time.
`COc1cccc(OC)c1OCCNCC1CSc2ccccc2O1` (stereo not given): in assay [1], the outcome was inactive. Moreover, the Potency result in assay [2], in assay [9], in assay [4] and in assay [5] was “inactive” in each case.
In the case of `O[Si](CCCN1CCCCC1)(c1ccc(F)cc1)C1CCCCC1` (stereo not given), the compound was classed as inactive in assay [1]. Besides, the Potency entry in assay [2], in assay [9], in [4], in [5] and in [6] was “inactive” throughout.
Regarding `NS(=O)(=O)c1cccc2c1c([N+](=O)[O-])cc1nc(O)c(O)nc12`, the result in assay [1] was inactive. Besides, the Potency entry in assay [2], in assay [3], in [4], in [5], in assay [8] and in assay [10] was “inactive” in each case.
Turning to `Fc1ccc(CN(C2=NCCN2)c2c(Cl)cccc2Cl)cc1`, the result in assay [1] was inactive. Also, the Potency entry in [3], in assay [9], in assay [4], in [5] and in assay [6] was “inactive” each time.
In the case of `O=c1[nH]c(=O)c2nc3ccccc3nc2[nH]1`, the outcome in assay [1] was inactive. The Potency entry in assay [2], in assay [3], in assay [4], in assay [5], in assay [7] and in assay [8] was “inactive” in each case.
Consider `CC[C@@H]1Cc2cc(O)ccc2C2=C1c1ccc(O)cc1C[C@H]2CC`, for which the result in assay [1] was inactive. Besides, the Potency result in [2], in [9], in [4], in assay [5] and in assay [6] was “inactive” in each case. Moreover, the Potency in [7] was 22.4 µM (active); in assay [8], 15.8 µM (active).
Regarding `C=CCN1CCc2c(cc(O)c(O)c2Br)[C@@H](c2ccccc2)C1`, the outcome in [1] was inactive. Further, the Potency result in assay [2], in assay [9], in assay [4], in assay [5] and in assay [7] was “inactive” in each case.
On to `COC(=O)C(C)(N)Cc1ccc(O)cc1` (stereo not given), for which, in [1], the outcome was inactive. In addition, the Potency result in assay [3], in [9], in assay [4], in assay [5], in [6] and in assay [7] was “inactive” in each case. Further, the Potency entry in assay [8] was “inactive”.
Regarding `Cc1ccccc1/C=C/C1=NCCN1`, in [1], the compound was classed as inactive. The Potency entry in assay [2], in assay [9], in [4], in [5] and in [6] was “inactive” each time.
